Measurements from PubChem BioAssay (NCATS).
Several values for one entry are separate records, joined by “and”; a condition that tells them apart may be missing. Equal values may be shown once. Results filed as inconclusive are left out. A call without a number means that no potency is given here. A number with no mark means an inactive call. Activity calls are given as the source filed them. Calls follow the shape of the dose curve; as a rule, active = well fitted cell-killing curve with a large enough effect; inconclusive = small, poorly fitted or top-dose-only effect; inactive = no such curve, though single readings can be large or run the other way.
Potency is read from the fitted curve at half-maximal effect.

Test: qHTS of pediatric cancer cell lines to identify multiple opportunities for drug repurposing: Primary screen for Rh41 cells (AID 1347108); also: nearly all actives have a fitted effect of over 70% in size;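 as to activity change, negative = cytotoxic: luminescence drop marks cytotoxic hits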
Conditions: Rh41 rhabdomyosarcoma viability, CellTiter-Glo luminescence, 48 h; series mostly up to 46 µM; activity change, negative = cytotoxic: at the top concentration
Excerpt: Drug repurposing or repositioning has been offered as a strategy for drug development in oncology programs. This approach has special potential for childhood cancers and other rare or orphan diseases, where the expected return on new drug development has been a disincentive to pharmaceuticals. […] In this project we exploit the poly-pharmacology of drugs to discover new indications via phenotypic screening of a panel of 19 well-characterized cell lines derived from solid tumors seen in children and adolescents. The goal is to identify approved drugs with previously unrecognized anticancer properties that has the potential to reveal new mechanisms and biological processes involved in carcinogenesis or drug resistance. We employed a titration-based paradigm (quantitative high-throughput screening or qHTS), where all compounds were tested at multiple concentrations for their effect on cell viability. Concentration-response curves (CRCs) were derived directly from the primary screen, and both potency and efficacy values were used to identify compounds with robust bioactivity profiles. We screened the NIH Chemical Genomics Center (NCGC) Pharmaceutical Collection (NPC) and Mechanism Interrogation Plate (MIPE) small molecule collections of approved and investigational compounds against these cell lines; and measured metabolically active cells after 48 hours of compound treatment as a proxy for cell viability. […] Assay Submitter: Nathalia J. Martinez, National Center for Advancing Translational Sciences, National Institutes of Health, Rockville, MD, USA; email: natalia.martinez@nih.gov Shen, M et al. Quantitative high-throughput phenotypic screening of pediatric cancer cell lines identifies multiple opportunities for drug repurposing. Oncotarget 2017 Dec 19;9(4):4758-4772. PMID 29435139.
The cells were obtained from University of North Carolina (UNC), Pediatric Preclinical Testing Program (PPT), and Coriell Institute (CI). qHTS cell viability assay: Cells were assayed in growth media at a density of 500-1,000 cells/well. Five microliters of cells were dispensed into 1,536-well, white, solid-bottom, TC-treated plates (Greiner Bio One) using a multidrop dispenser and incubated at 37 degrees C, 5% CO2, under a humidified atmosphere for 5 hours. Twenty-three nanoliters of compounds and controls (neutral control DMSO or positive control bortezomib at final concentration of 2.3 µM) were subsequently transferred by Kalypsys pintool. For primary screens, the MIPE collection was tested at 11-point dilutions (final concentrations range from 0.78 nM to 46 µM) and the NPC collection at 8-point dilutions (final concentrations range from 0.59 nM to 46 µM). Compounds tested in follow-up screens were assayed at 11-point dilutions. Cells were incubated for 48 hours, followed by addition of 3 µL of CellTiter-Glo (Promega). After a 15 min incubation at room temperature, samples were analyzed for luminescence intensity using a ViewLux High-throughput CCD imager equipped with clear filters.
With `Cc1c(-c2ccc(O)cc2)n(Cc2ccc(OCCN3CCCCCC3)cc2)c2ccc(O)cc12` the “activity change, negative = cytotoxic” value was 15.6%. In the case of `Nc1nc(N)c2nc(CNc3ccc(C(=O)NC(CCC(=O)O)C(=O)O)cc3)cnc2n1` (stereo not given), the “activity change, negative = cytotoxic” value is reported as 32.5%. With `CCOCC(O)COc1ccc(NC(=O)CC[S+](C)C)cc1` (stereo not given) the Potency was “inactive”. With `CN1CCN(c2c(F)cc3c(=O)c(C(=O)O)cn4c3c2OCN4C)CC1` the Potency was “inactive”. In the case of `CNNCc1ccc(C(=O)NC(C)C)cc1`, the Potency is reported as “inactive”. For `CCCN[C@H]1CCc2nc(N)sc2C1`, the Potency was “inactive”. In the case of `O=S(=O)(c1cccc2cnccc12)N1CCCNCC1`, the Potency is reported as “inactive”. For `COCCCOc1cc(C[C@@H](C[C@H](N)[C@@H](O)C[C@H](C(=O)NCC(C)(C)C(N)=O)C(C)C)C(C)C)ccc1OC`, the Potency was “inactive”. For `CC(C)(C)NC(=O)[C@H]1CC[C@H]2[C@@H]3CC[C@H]4NC(=O)C=C[C@]4(C)[C@H]3CC[C@]12C`, the “activity change, negative = cytotoxic” value was 1.98%. With `O=NN(CCCl)C(=O)NC1CCCCC1` the Potency was “inactive”. In the case of `Cc1noc(NS(=O)(=O)c2ccc(N)cc2)c1C`, the Potency is reported as “inactive”. For `OC(Cn1cncn1)(Cn1cncn1)c1ccc(F)cc1F`, the Potency was “inactive”. For `CC1=NN(c2ccccc2)C(=O)C1`, the Potency was “inactive”. For `CC1(C)[C@H](C(=O)O)N2C(=O)C[C@H]2S1(=O)=O`, the “activity change, negative = cytotoxic” value was 28.5%. With `Cn1c(=O)c2c(ncn2CC(O)CO)n(C)c1=O` (stereo not given) the Potency was “inactive”. With `CCc1cc(C(N)=S)ccn1` the Potency was “inactive”. With `Cc1cccc(Nc2ccncc2S(=O)(=O)NC(=O)NC(C)C)c1` the Potency was “inactive”. With `C[C@]12C=CC(=O)C=C1CC[C@@H]1[C@@H]2C(=O)C[C@@]2(C)[C@H]1CC[C@]2(O)C(=O)CO` the Potency was “inactive”. For `CCCCS(=N)(=O)CCC(N)C(=O)O` (stereo not given), the “activity change, negative = cytotoxic” value was 18.7%. In the case of `CCN(CC)CCn1c(=O)c(Cc2ccc(OC)cc2)nc2ccccc21`, the “activity change, negative = cytotoxic” value is reported as 22.5%. With `N[C@@H](Cc1ccc(O)c(O)c1)C(=O)O` the “activity change, negative = cytotoxic” value was 33.8%. For `S=P(N1CC1)(N1CC1)N1CC1`, the Potency was “inactive”. With `CCCc1cc(C(N)=S)ccn1` the Potency was “inactive”. In the case of `CCOc1cc(N)c(Cl)cc1C(=O)NCC1CN(Cc2ccc(F)cc2)CCO1` (stereo not given), the Potency is reported as “inactive”. For `Cc1ccc(S(=O)(=O)N[C@@H](Cc2ccccc2)C(=O)CCl)cc1`, the Potency was 18.7 µM (active). In the case of `Nc1nc(F)nc2c1ncn2[C@@H]1O[C@H](CO)[C@@H](O)[C@@H]1O`, the Potency is reported as 1.48 µM (active). In the case of `CC(C(=O)O)c1ccc2c(c1)CC(=O)c1ccccc1S2` (stereo not given), the “activity change, negative = cytotoxic” value is reported as 32.3%. With `CC(C)OC(=O)OCOP(=O)(CO[C@H](C)Cn1cnc2c(N)ncnc21)OCOC(=O)OC(C)C` the Potency was “inactive”. In the case of `O=C(NCC1CN(c2ccc(N3CCOCC3=O)cc2)C(=O)O1)c1ccc(Cl)s1` (stereo not given), the Potency is reported as “inactive”. In the case of `NC1(c2ccc(-c3nc4ccn5c(=O)[nH]nc5c4cc3-c3ccccc3)cc2)CCC1`, the Potency is reported as 11.8 µM (active). For `CNS(=O)(=O)CCc1ccc2[nH]cc(C3CCN(C)CC3)c2c1`, the Potency was “inactive”. With `Cn1nnc2c(C(N)=O)ncn2c1=O` the Potency was “inactive”. For `COc1cc2nc(N3CCCN(C)CC3)nc(NC3CCN(Cc4ccccc4)CC3)c2cc1OC`, the Potency was 18.7 µM (active). For `COc1c(N2CCNC(C)C2)c(F)cc2c(=O)c(C(=O)O)cn(C3CC3)c12` (stereo not given), the Potency was “inactive”. In the case of `CCOC(=O)c1ccc(OC(=O)CCCCCN=C(N)N)cc1`, the “activity change, negative = cytotoxic” value is reported as 21.2%. With `C#CCN[C@@H]1CCc2ccccc21` the Potency was “inactive”. For `CC(C)(Sc1cc(C(C)(C)C)c(O)c(C(C)(C)C)c1)Sc1cc(C(C)(C)C)c(O)c(C(C)(C)C)c1`, the Potency was “inactive”. In the case of `CC(C)C1CCC(C(=O)N[C@H](Cc2ccccc2)C(=O)O)CC1` (stereo not given in full), the Potency is reported as “inactive”. With `CCOC(=O)c1ccc(C#Cc2ccc3c(c2)C(C)(C)CCS3)nc1` the Potency was “inactive”. In the case of `CC(C)C[C@H](NC(=O)[C@H](CCc1ccccc1)NC(=O)CN1CCOCC1)C(=O)N[C@@H](Cc1ccccc1)C(=O)N[C@@H](CC(C)C)C(=O)[C@@]1(C)CO1`, the Potency is reported as 23.7 nM (active) and 46.9 nM (active).
